Source: PubChem BioAssay AID651774 (Broad Institute, 2012)
Results with a measured potency or affinity are listed apart. A number with no mark means an inactive call. The source made the active and inactive calls. The rule behind the calls is not given here.

Assay: cytotoxicity in HeLa cells, dose response, cytotoxicity control, cell-based, 24 h, dry powder (AID 651774)
Conditions: HeLa viability, CellTiter-Glo ATP luminescence; series mostly up to 35 µM; activity change, negative = cytotoxicity: at the top concentration

Row | SMILES | activity change, negative = cytotoxicity [%] | outcome
1 | O=C(Cc1ccc(-c2ccccc2)cc1)N1CCCC1 | 10.1 | –
2 | O=C(Cc1cccc(C(F)(F)F)c1)NC1CCCC1 | -3.06 | –
3 | CCn1nnnc1NCc1ccc(C(F)(F)F)cc1 | -7.68 | –
4 | O=C(Cc1ccc(-c2ccccc2)cc1)N1CCCCC1 | -10.2 | –
5 | O=C(Cc1ccc(-c2cccnc2)cc1)NC1CCCC1 | -4.99 | –
6 | O=C(Cc1ccccc1)NC1CCCC1 | 10.9 | –
7 | CCn1nnc(NCc2ccc(C(C)C)cc2)n1 | -5.76 | –
8 | CCn1nnc(NCc2ccccc2)n1 | 14 | –
9 | O=C(Cc1ccc(-c2ccccn2)cc1)NC1CCCC1 | -8.44 | –
10 | O=C(Cc1ccccc1I)NC1CCCC1 | -0.327 | –
11 | O=C(Cc1ccc(-c2ccccc2)cc1)Nc1ccccc1 | -4.47 | –
12 | COc1cccc(CC(=O)NC2CCCC2)c1 | -2.49 | –
13 | O=C(Cc1ccc(-c2ccccc2)cc1)NC1CCCCC1 | -10.4 | –
14 | CCn1nnc(NCc2ccc(N3CCCC3)cc2)n1 | – | inactive
15 | O=C(Cc1ccc(F)cc1)NC1CCCC1 | 11.6 | –
16 | O=C(Cc1cccc(F)c1)NC1CCCC1 | -2.5 | –
17 | CC(C)c1ccc(CNc2nnnn2C)cc1 | -2.45 | –
18 | O=C(Cc1ccc(-c2ccccc2)cc1)NC1CCNCC1 | -0.852 | –
19 | O=C(Cc1ccccc1-c1ccccc1)NC1CCCC1 | -7.46 | –
20 | O=C(NC1CCCC1)Oc1ccc(-c2ccccc2)cc1 | -2.37 | –
21 | O=C(Cc1ccc(-c2ccncc2)cc1)NC1CCCC1 | -0.196 | –
22 | CCn1nnnc1NCc1ccccc1 | 0.61 | –
23 | O=C(Cc1ccc(-c2ccccc2)cc1)NC1CCC1 | 8.77 | –
24 | O=C(Cc1ccc(-c2ccccc2)cc1)N1CC(F)(F)C1 | 1.81 | –
25 | O=C(Cc1ccccc1OC(F)(F)F)NC1CCCC1 | -4.41 | –
